Experimental data from PubChem BioAssay (Tox21).
“And” between values parts separate entries of the source, which are not always exact repeats. Equal values may be shown once. Results filed as inconclusive are left out. Where a call stands in place of a potency, no number is given. Some structures have more than one record in an assay (separate samples or runs), and their calls can disagree. The source made the active and inactive calls. Unless noted, the call rests on the fitted dose curve; in most records, active means well fitted cell-killing curve with a large enough effect in the repeat runs; inconclusive means weak or mixed curves, or effect the other way; inactive means flat fitted curve, though single readings scatter.

System: not listed separately
Assay: qHTS assay to identify small molecule agonists of the estrogen receptor beta (ER-beta) signaling pathway - cell viability counter screen (AID 1259380); further: nearly all actives have a fitted effect of over 30% in size
Conditions: ER-beta-bla HEK293T viability, CellTiter-Glo luminescence, 16 h; series mostly up to 92.4 µM
Outline: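 Measured: luminescence from CellTiter-Glo after 30 min at room temperature, added to wells already read for the LiveBLAzer FRET reporter (2 hr substrate); ER-beta-UAS-bla HEK293T cells had 16 hr compound treatment at 37C, 5% CO2.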
Potency means the concentration at half of the fitted maximal effect.

**Q.** For c1csc(-c2ccc(-c3cccs3)s2)c1, which Potency is on record?
**A.** inactive

**Q.** Which Potency does the source give for CC[N+]1(CC)CCC(OC(=O)C(O)(c2ccccc2)c2ccccc2)C1 (stereo unspecified) here?
**A.** inactive

**Q.** With CCCCON=O as the molecule, how does the Potency read?
**A.** inactive

**Q.** For CNC(=O)O/N=C(\C)C(C)S(C)(=O)=O (stereo unspecified), which Potency is on record?
**A.** inactive

**Q.** Which Potency does the source give for N#CCCl here?
**A.** 25.4 µM (active)

**Q.** For C[C@]12Cc3cn[nH]c3C[C@@H]1CC[C@@H]1[C@@H]2CC[C@@]2(C)[C@H]1CC[C@]2(C)O, which Potency is on record?
**A.** 8.41 µM (active)

**Q.** With CC1CCCC1 as the molecule, how does the Potency read?
**A.** inactive

**Q.** Which Potency does the source give for CCOP(=S)(OCC)Oc1cc(C)nc(N(CC)CC)n1 here?
**A.** inactive

**Q.** For Clc1ccc(C(c2ccc(Cl)cc2)C(Cl)Cl)cc1, which Potency is on record?
**A.** 54.5 µM (active)

**Q.** For CCCN, which Potency is on record?
**A.** inactive

**Q.** For CC(Cc1ccc2c(c1)OCO2)NO (stereo unspecified), which Potency is on record?
**A.** inactive

**Q.** For CN=C=O, which Potency is on record?
**A.** inactive

**Q.** With Cc1cc2c3c(c1)C(c1ccccc1)=N[C@@H](NC(=O)c1ccncc1)C(=O)N3CC2 as the molecule, how does the Potency read?
**A.** inactive

**Q.** With CN(C)CCc1c[nH]c2ccccc12 as the molecule, how does the Potency read?
**A.** inactive

**Q.** For CN1C(=O)[C@@H](NC(=O)c2cc3ccccc3[nH]2)N=C(c2ccccc2)c2ccccc21, which Potency is on record?
**A.** inactive

**Q.** With O=P(Cl)(Cl)Cl as the molecule, how does the Potency read?
**A.** inactive

**Q.** With CCOP(=S)(OCC)SC(CCl)N1C(=O)c2ccccc2C1=O (stereo unspecified) as the molecule, how does the Potency read?
**A.** inactive

**Q.** With CCN(CC)C(=S)S as the molecule, how does the Potency read?
**A.** 6.08 µM (active) and 9.69 µM (active)

**Q.** Which activity change, negative = cytotoxicity does the source give for Clc1c(Cl)c(Cl)c(Cl)c(Cl)c1Cl here?
**A.** 0.531% [at 8.39 µM] (inactive)

**Q.** With CCCCCCCc1ccc(O)cc1 as the molecule, how does the Potency read?
**A.** 54.5 µM (active)

**Q.** Which Potency does the source give for CCNS(=O)(=O)C(F)(F)C(F)(F)C(F)(F)C(F)(F)C(F)(F)C(F)(F)C(F)(F)C(F)(F)F here?
**A.** 23.3 µM (active)

**Q.** Which Potency does the source give for Cc1c([N+](=O)[O-])c(C)c([N+](=O)[O-])c(C(C)(C)C)c1[N+](=O)[O-] here?
**A.** 27.3 µM (active)

**Q.** With CN1CCc2cc(Cl)c(O)cc2[C@H]2c3ccccc3CC[C@@H]21 as the molecule, how does the Potency read?
**A.** 15 µM (active)

**Q.** With CCC1(CC)C(=O)N=C(O)NC1=O as the molecule, how does the Potency read?
**A.** inactive

**Q.** Which Potency does the source give for ClC1=C(Cl)[C@]2(Cl)[C@@H]3[C@H]4C[C@H]([C@@H]5O[C@H]45)[C@@H]3[C@@]1(Cl)C2(Cl)Cl here?
**A.** inactive

**Q.** Which Potency does the source give for c1ccc2c(c1)cc1ccc3cccc4ccc2c1c34 here?
**A.** inactive

Target: Androgen receptor (Homo sapiens) (UniProt P10275)
Sequence (P10275 whole entry, looked up): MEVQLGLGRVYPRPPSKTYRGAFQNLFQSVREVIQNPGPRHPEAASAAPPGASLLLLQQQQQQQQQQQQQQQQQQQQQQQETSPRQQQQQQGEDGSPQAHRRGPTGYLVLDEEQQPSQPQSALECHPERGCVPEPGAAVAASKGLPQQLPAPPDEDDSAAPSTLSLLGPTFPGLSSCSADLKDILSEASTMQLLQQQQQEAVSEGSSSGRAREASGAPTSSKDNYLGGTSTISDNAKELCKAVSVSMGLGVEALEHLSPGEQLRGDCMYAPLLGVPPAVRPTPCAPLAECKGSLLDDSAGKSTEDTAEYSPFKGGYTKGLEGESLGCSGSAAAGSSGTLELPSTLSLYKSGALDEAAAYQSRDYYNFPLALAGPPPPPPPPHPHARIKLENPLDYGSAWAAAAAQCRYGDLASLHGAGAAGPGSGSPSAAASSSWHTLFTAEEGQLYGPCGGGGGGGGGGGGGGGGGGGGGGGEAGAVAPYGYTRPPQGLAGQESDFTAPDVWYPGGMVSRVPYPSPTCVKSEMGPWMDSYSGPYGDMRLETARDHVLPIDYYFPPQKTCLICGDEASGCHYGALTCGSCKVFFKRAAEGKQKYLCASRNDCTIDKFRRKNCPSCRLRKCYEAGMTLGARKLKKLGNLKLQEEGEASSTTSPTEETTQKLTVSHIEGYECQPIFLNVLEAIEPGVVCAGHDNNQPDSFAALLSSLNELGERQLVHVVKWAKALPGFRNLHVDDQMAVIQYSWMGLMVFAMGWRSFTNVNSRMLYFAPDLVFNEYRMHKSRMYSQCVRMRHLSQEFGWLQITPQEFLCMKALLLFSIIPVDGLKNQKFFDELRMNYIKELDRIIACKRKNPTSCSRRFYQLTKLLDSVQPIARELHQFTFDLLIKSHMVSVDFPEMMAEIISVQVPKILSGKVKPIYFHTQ
Assay: qHTS assay to identify small molecule agonists of the androgen receptor (AR) signaling pathway in the presence of an antagonist (AID 1259381; calls by dose curve; further: nearly all actives have a fitted effect of over 15% in size)
Conditions: MDA-kb2 MMTV-luciferase, AR agonist + nilutamide, 16 h; series mostly up to 92.4 µM
Outline: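 Luminescent ONE-Glo read, 30min at room temperature, follows 16hr compound exposure (15 concentrations) of MDA-kb2 cells at 37C, 0% CO2, with nilutamide added at 3.0uM final.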

**Q.** With CC1=C2C[C@H]3[C@@H](CC=C4C[C@@H](O)CC[C@@]43C)[C@@H]2CC[C@]12O[C@@H]1C[C@H](C)CN[C@H]1[C@H]2C as the molecule, how does the Potency read?
**A.** inactive

**Q.** With CCOP(=S)(OCC)Oc1cc(C)nc(N(CC)CC)n1 as the molecule, how does the Potency read?
**A.** inactive

**Q.** Which Potency does the source give for ClC1(Cl)C2(Cl)C3(Cl)C4(Cl)C(Cl)(Cl)C5(Cl)C3(Cl)C1(Cl)C5(Cl)C24Cl (stereo unspecified) here?
**A.** inactive

**Q.** Which Potency does the source give for COP(=O)(OC)O/C(=C\Cl)c1cc(Cl)c(Cl)cc1Cl here?
**A.** inactive

**Q.** With O=c1[nH]c(Cl)c(Cl)cc1Cl as the molecule, how does the Potency read?
**A.** inactive

**Q.** With CCOP(=S)(OCC)SC(CCl)N1C(=O)c2ccccc2C1=O (stereo unspecified) as the molecule, how does the Potency read?
**A.** inactive

**Q.** With CCCCCCCc1ccc(O)cc1 as the molecule, how does the Potency read?
**A.** inactive

**Q.** For CCNS(=O)(=O)C(F)(F)C(F)(F)C(F)(F)C(F)(F)C(F)(F)C(F)(F)C(F)(F)C(F)(F)F, which Potency is on record?
**A.** inactive

**Q.** For O=C1C2(Cl)C3(Cl)C4(Cl)C(Cl)(Cl)C5(Cl)C3(Cl)C1(Cl)C5(Cl)C24Cl (stereo unspecified), which Potency is on record?
**A.** 13.5 µM (active) and inactive

**Q.** With CCO/N=C(\CC)C1=C(O)CC(c2c(C)cc(C)cc2C)CC1=O (stereo unspecified) as the molecule, how does the Potency read?
**A.** inactive
